The text below walks through data of PubChem BioAssay AID1494156 (National Center for Advancing Translational Sciences (NCATS), 2020).

Results filed as inconclusive are left out. A number with no mark means an inactive call. Activity calls are given as the source filed them. The call rests on the fitted dose curve.

This experiment is described as follows: VSV-G qHTS counterscreen for inhibitors of MERS-S pseudo-typed particle cell entry. Particulars: VSV-G pseudotyped particle cell entry, luciferase counterscreen; series mostly up to 57.1 µM; activity, negative = inhibition: at the top concentration.
For `COc1cccc2c1C(=O)c1c(O)c3c(c(O)c1C2=O)C[C@@](O)(C(=O)CO)C[C@@H]3O[C@H]1C[C@H](N)[C@@H](O)[C@H](C)O1`, the Potency is 2410 nM (active).

Turning to `Cc1nnc2n1-c1sc(CCc3ccc(CC(C)C)cc3)cc1C(c1ccccc1Cl)=NC2C` (configuration not stated), the Potency is 24100 nM (active). In the case of `CN(C/C=C/c1ccccc1)Cc1cccc2ccccc12`, the “activity, negative = inhibition” value was -16.4%.

`COc1c(OCCCN2CCOCC2)ccc2c3n(c(=NC(=O)c4cnc(N)nc4)nc12)CCN3`: the activity, negative = inhibition was -8.49% [at 11.2 µM]. With `COc1cc2c(cc1Cc1cccc(Cl)c1F)c(=O)c(C(=O)O)cn2[C@H](CO)C(C)C`, the Potency is 192 nM (active). On the same count and under the same terms, the same measure for `C[C@@H](c1nc(-c2ccc(C#N)cc2)cs1)[C@](O)(Cn1cncn1)c1cc(F)ccc1F`: 2150 nM (active).

As to `CN(C)CC/C=C1\c2ccccc2Sc2ccc(Cl)cc21`, the Potency was 8570 nM (active). Consider `O=C(Nc1ccc([N+](=O)[O-])cc1Cl)c1cc(Cl)ccc1O`, for which the Potency was 607 nM (active). In the case of `Cc1nnc(C(=O)NC(C)(C)c2nc(C(=O)NCc3ccc(F)cc3)c(O)c(=O)n2C)o1`, the Potency is 3.8 nM (active). Regarding `CCN(CC)CCNC(=O)c1c(C)[nH]c(/C=C2\C(=O)Nc3ccc(F)cc32)c1C`, the Potency was 7640 nM (active). The same measure, in the same setting: the same measure for `CN(C)[C@@H](CCOc1cccc2ccccc12)c1ccccc1`: 21500 nM (active).

Regarding `C=CC1(C)CC(=O)C2(O)C(C)(O1)C(OC(C)=O)C(OC(=O)CCN(C)C)C1C(C)(C)CCC(O)C12C` (configuration not stated), the “activity, negative = inhibition” value was 0%. Consider `CC(C)OC(=O)[C@H](C)N[P@](=O)(CO[C@H](C)Cn1cnc2c(N)ncnc21)Oc1ccccc1`, for which the Potency is 27.1 nM (active).

For the compound `COc1cccc2c1C(=O)c1c(O)c3c(c(O)c1C2=O)C[C@@](O)(C(=O)CO)CC3OC1CC(N2CCOC(OC)C2)C(O)C(C)O1` (some centres not stated), the Potency was 152 nM (active).

Turning to `CCOc1cc2ncc(C#N)c(Nc3ccc(OCc4ccccn4)c(Cl)c3)c2cc1NC(=O)/C=C/CN(C)C`, the activity, negative = inhibition was -3.61% [at 11.2 µM].

Take `NCCNc1ccc(NCCN)c2c1C(=O)c1ccncc1C2=O`: the Potency was 21500 nM (active). `COc1cccc2c1C(=O)c1c(O)c3c(c(O)c1C2=O)C[C@@](O)(C(=O)CO)C[C@@H]3O[C@H]1C[C@H](N)[C@H](OC2CCCCO2)[C@H](C)O1` (some centres not stated): the “activity, negative = inhibition” value is 0%.

For `O=C(Nc1ccc(Cl)cc1)Nc1ccc(Cl)c(C(F)(F)F)c1`, the Potency was 10800 nM (active). Still for that read-out and setting: the same measure for `O=c1[nH]c(=O)n([C@H]2C[C@H](O)[C@@H](CO)O2)cc1C(F)(F)F`: 2410 nM (active); for `Cc1cc(-n2c(=O)[nH]c(=O)n(C)c2=O)ccc1Oc1ccc(S(=O)(=O)C(F)(F)F)cc1`: 9610 nM (active). Take `CC(C)(C)c1ccc(C(=O)CCCN2CCC(OC(c3ccccc3)c3ccccc3)CC2)cc1`: the Potency is 8570 nM (active).

Regarding `Cc1cn([C@H]2C[C@H](N=[N+]=[N-])[C@@H](CO)O2)c(=O)[nH]c1=O`, the Potency was 304 nM (active). For the compound `CCCCc1oc2ccccc2c1C(=O)c1cc(I)c(OCCN(CC)CC)c(I)c1`, the Potency was 24100 nM (active).

Turning to `CCCN1C[C@H](C)[C@@H](O)[C@](C)(O)[C@@H](CC)OC(=O)[C@H](C)[C@@H](O[C@H]2C[C@@](C)(OC)[C@@H](O)[C@H](C)O2)C(C)[C@@H](O[C@@H]2O[C@H](C)C[C@H](N(C)C)[C@H]2O)[C@](C)(O)C[C@H]1C` (some centres not stated), the “activity, negative = inhibition” value is 0%. `CC(=O)OCC1=C(C(=O)O)N2C(=O)[C@@H](NC(=O)Cc3cccs3)[C@H]2SC1`: the “activity, negative = inhibition” value was -2.27%. As to `N#CC(c1ccc(Cl)cc1)c1c(Cl)cc(-n2ncc(=O)[nH]c2=O)cc1Cl` (configuration not stated), the Potency is 3830 nM (active).

As to `O=C1c2c(O)ccc(O)c2C(=O)c2c(NCCNCCO)ccc(NCCNCCO)c21`, the Potency is 541 nM (active).

`CNC(=O)c1cc(Oc2ccc(NC(=O)Nc3ccc(Cl)c(C(F)(F)F)c3)c(F)c2)ccn1`: the Potency is 15200 nM (active). Same read-out and setting: the same measure for `CC(=O)Oc1ccccc1C(=O)Nc1ncc([N+](=O)[O-])s1`: 10800 nM (active); for `CC(C)(C)C(=O)OCOP(=O)(COCCn1cnc2c(N)ncnc21)OCOC(=O)C(C)(C)C`: 42.9 nM (active); for `COc1cc([C@@H]2c3cc4c(cc3C(O[C@@H]3O[C@@H]5CO[C@@H](c6cccs6)OC5[C@H](O)[C@H]3O)C3COC(=O)[C@@H]32)OCO4)cc(OC)c1O` (some centres not stated): 192 nM (active). Same read-out and setting: the same measure for `COc1cccc2c1C(=O)c1c(O)c3c(c(O)c1C2=O)C[C@@](O)(C(C)=O)C[C@@H]3O[C@H]1C[C@H](N)[C@H](O)[C@H](C)O1`: 1920 nM (active).
